Rows were chosen to be rich in hits. Some 1.4% of all compounds tested hit in one or more screens of this group.
KCNH2 3.1 block: blocks the human KCNH2 3.1 channel isoform | U2OS KCNH2 3.1, thallium flux FluxOr; active compounds read low | activity change, % (tested at about 1.8 µM) | 340,000 tested, 0.95% active;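 active means maximum activity change below -70%; inconclusive means maximum activity change from -70% to -50%; inactive means maximum activity change above -50%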;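 further: thallium influx rate constant from kinetic fluorescence after stimulation buffer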
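We transduce U2OS cells with the mutant 3.1 virus, culture them overnight, load FluxOr with Red40 quencher for 45 min, then add stimulation buffer and read kinetically for 2 min to derive a normalized rate constant.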
Mm-Cpn inhibitor: M. maripaludis TRiC chaperonin inhibition. purified Mm-Cpn ATPase, ADP Transcreener TR-FRET. Potency, µM (series often up to 76.9 µM), actives largely listed as inhibitors. 330,000 tested, 0.031% active. AID 504842; active means well fitted inhibition curve with a large enough effect; inconclusive means small, poorly fitted or top-dose-only effect; further: nearly all actives have a fitted effect of over 80% in size
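Inhibition of chaperonin ATP hydrolysis is measured as reduced ADP production, detected by competitive TR-FRET in which signal falls with ADP. Final enzyme 25 nM and ATP 10 uM, reacted 30 min at 37°C.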
Rango dissoc inh: prevents RanGTP from dissociating the Rango-importin beta complex; Biochemical FRET Rango-importin beta, RanGTP-induced dissociation; Potency, µM (titrated, usually from 46.1 µM); 340,000 tested, 0.071% active; further: nearly all actives have a fitted effect of over 45% in size
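Compounds preincubate 5 min with complex of recombinant Rango and importin beta in PBS with 1 mM DTT. Ran (0.6 uM) loaded with 2 mM GTP plus 0.2 uM RCC1 starts dissociation; FRET is recorded 45 min later.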
Rango-impB inh: Rango-importin beta binding inhibition; Q14974; Rango CFP/YFP FRET sensor + importin beta, 45 min; Potency, µM (titrated, usually from 92.2 µM); 340,000 tested, 0.031% active; AID 540263; further: nearly all actives have a fitted effect of over 15% in size
Target sequence (Q14974 whole entry, looked up): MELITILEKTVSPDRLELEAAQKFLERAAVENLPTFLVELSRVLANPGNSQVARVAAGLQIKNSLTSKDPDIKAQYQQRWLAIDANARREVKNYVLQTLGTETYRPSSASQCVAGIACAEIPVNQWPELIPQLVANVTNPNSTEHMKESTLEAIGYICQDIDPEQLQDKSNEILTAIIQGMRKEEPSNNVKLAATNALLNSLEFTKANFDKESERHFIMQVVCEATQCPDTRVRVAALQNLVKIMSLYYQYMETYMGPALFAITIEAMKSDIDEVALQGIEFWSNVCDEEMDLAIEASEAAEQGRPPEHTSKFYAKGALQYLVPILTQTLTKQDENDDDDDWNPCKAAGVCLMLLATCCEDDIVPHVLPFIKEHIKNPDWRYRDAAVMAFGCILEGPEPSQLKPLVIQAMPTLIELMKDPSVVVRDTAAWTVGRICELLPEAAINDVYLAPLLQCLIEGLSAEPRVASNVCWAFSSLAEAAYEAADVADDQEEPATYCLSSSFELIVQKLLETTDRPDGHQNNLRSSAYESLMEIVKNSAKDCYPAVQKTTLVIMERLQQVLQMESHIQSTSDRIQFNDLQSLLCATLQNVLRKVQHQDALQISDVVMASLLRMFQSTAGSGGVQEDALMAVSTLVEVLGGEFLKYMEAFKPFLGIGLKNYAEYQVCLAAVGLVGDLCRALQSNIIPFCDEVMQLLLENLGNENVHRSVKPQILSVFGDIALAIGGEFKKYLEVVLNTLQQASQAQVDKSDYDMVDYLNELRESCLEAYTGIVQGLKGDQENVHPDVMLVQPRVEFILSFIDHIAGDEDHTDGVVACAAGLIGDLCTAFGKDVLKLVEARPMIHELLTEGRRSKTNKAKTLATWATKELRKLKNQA
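FRET biosensor (snurportin 1 IBB flanked by EYFP and cerulean), 50 nM, with compound 5 min, then 0.125 microM importin beta in PBS, 1 mM DTT, 0.02% Tween-20, 0.1% BSA. CFP/YFP ratio read after 45 min at room temperature; pre-read flags interference.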
KCNH2 WT inh: KCNH2 (human, wildtype) channel inhibition; AID 720551; U2OS, BacMam KCNH2, thallium flux FluxOr; active compounds read low; activity change, % at 1.84 µM; 340,000 tested, 0.37% active; Q12809;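 active means maximum activity change below -70%; inconclusive means maximum activity change between -70% and -50%; inactive means maximum activity change above -50%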
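U2OS cells transduced with wild-type KCNH2 virus are loaded with FluxOr dye for 45 min, and thallium flux is measured in kinetic reads before and after stimulation buffer. Rate constants are normalized to DMSO controls.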
CCT modulator: cytosolic chaperonin activity modulation | purified chaperonin ATPase assay, HTRF ADP detection, 30 min | activity change, % (no concentration beside the values), hits read low | 360,000 tested, 0.3% active | AID 651819; in the data active means activity change below about -30%
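We incubate TRiC, 40 or 20 nM final, with library compounds at 76 uM and 10 uM ATP for 30 min at 37 °C. ADP formed is detected with Transcreener HTRF reagents after 30 min at room temperature.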
Numbers stand for hits; n = inactive; u = inconclusive; x = no result shown. Unless noted, the call rests on the fitted dose curve.

SMILES	KCNH2 3.1 block	Mm-Cpn inhibitor	Rango dissoc inh	Rango-impB inh	KCNH2 WT inh	CCT modulator
O=C(Nc1ccc(Cl)c(Cl)c1)c1ccccc1	x	n	n	n	x	-50
CCC1(C)Cc2nc3sc(C(=O)O)c(N)c3cc2CO1 (centres undefined)	n	n	18µM	u	n	n
CCCOc1ccccc1C(=O)N1CCNC(=O)C1CC(=O)OC(C)C (centres undefined)	n	n	n	n	n	n
Cc1ccc2nc3n(c(=O)c2c1)-c1ccccc1C(=O)NC3Cc1ccc(O)cc1 (centres undefined)	x	n	x	x	x	x
O=C(C1=C[C@H](C2CC2)C[C@H](OCCCCO)O1)N1CCOCC1	n	x	n	n	-89	n
CCOC(=O)c1ccc(NC(=O)CSc2nnc(-c3cccs3)n2CC)cc1	-92.5	n	n	n	n	n
CC(O)(c1cccc(F)c1)c1nc(-c2ccncc2)cs1 (centres undefined)	x	x	x	x	x	-31
COC(=O)c1cccc(NC(=O)c2ccc(OC)c(Cl)c2)c1	n	n	n	n	n	-78
CN(CC(=O)Nc1ccc(N2CCOCC2)cc1)C(=O)CCc1cc(C(C)(C)C)c(O)c(C(C)(C)C)c1	n	n	n	n	n	n
O=C(COC(=O)C1=COCCO1)Nc1cc(Cl)c(Cl)cc1Cl	n	n	n	n	n	n
O=C(COc1ccccc1[N+](=O)[O-])NCCC1=CCCCC1	n	n	n	n	n	n
Cc1ccc(NC(=O)C(=O)NCCN2CCN(Cc3ccc([N+](=O)[O-])cc3)CC2)cc1	-108	n	n	n	-82	n
CS(=O)(=O)c1ccc(Cl)c(NC(=O)CSc2nc3ccccc3c(=O)n2CCCN2CCOCC2)c1	n	n	n	n	x	n
O=C(O)c1cc(O)c2c(c1)[C@H]([C@H]1c3cc(C(=O)O)cc(O)c3C(=O)c3c(O[C@@H]4O[C@H](CO)[C@@H](O)[C@H](O)[C@H]4O)cccc31)c1cccc(OC3O[C@H](CO)[C@@H](O)[C@H](O)[C@H]3O)c1C2=O (some centres undefined)	n	n	18µM	u	n	n
CCC1CCCCN1C(=O)COc1ccc(S(=O)(=O)N2CCOCC2)cc1Cl (centres undefined)	n	n	n	n	n	n
Cc1cc2oc(=O)cc(CN3CCN(Cc4ccccc4)CC3)c2cc1Cl	n	n	n	n	n	n
COc1ccc(C(=O)c2c3ccc(C(F)(F)F)cc3[n+]([O-])n2CCCC(N)=O)cc1	n	n	n	n	n	n
Cc1ccc(-c2csc(NC(=O)c3cccc(S(=O)(=O)N4CCN(C)CC4)c3)n2)cc1	-79	n	n	n	n	n
CN(C)CCCNC(=O)/C(=C/c1ccc(-c2ccc([N+](=O)[O-])cc2)o1)NC(=O)c1ccccc1	-99	n	u	u	u	n
O=C(OCc1ccc(Cl)c(Cl)c1)c1ccc[nH]1	n	n	n	n	n	n
CCOC(=O)/C(=C\c1ccc(OC(F)F)cc1)C1=Nn2c(nnc2-c2ccc(Cl)cc2)SC1	-70	n	n	n	-78	n
C/C(=N\N=C1\NC(=O)C(CC(=O)Nc2ccc(C)c(Cl)c2)S1)C(C)(C)C (centres undefined)	n	n	n	u	n	-44
Cc1ccc(C(=O)N/C(=C\c2ccc(-c3ccc(Cl)cc3)o2)C(=O)NCCCN(C)C)cc1	u	n	n	n	-83	n
O=C(Nc1ccc(NC(=O)c2cc3ccccc3o2)cc1)c1ccco1	-75	n	n	n	n	n
CCOC(=O)c1c(NC(=O)CSc2ncnc3[nH]ncc23)sc2c1CCC(C)C2 (centres undefined)	n	n	n	n	n	n
SMILES	KCNH2 3.1 block	Mm-Cpn inhibitor	Rango dissoc inh	Rango-impB inh	KCNH2 WT inh	CCT modulator
Nc1nc(N)c2[nH]c(=S)[nH]c2n1	n	x	n	n	n	n
O=C1C=C(c2ccc3ccccc3c2)C[C@@H](c2ccc(F)cc2)C1	-86	n	n	n	n	n
Brc1ccc(-c2ccc(/C=N/Nc3nc(N4CCOCC4)nc(N4CCOCC4)n3)o2)cc1	-94.7	n	n	n	n	n
COc1ccccc1/C=C/CN1CCC(Oc2cc(C(=O)NC3CC3)ccc2OC)CC1	-101	n	n	n	-120	-34
COc1ccccc1N1CCN(C(=O)c2ccc3[nH]c(C)c(C)c3c2)CC1	n	n	n	n	n	n
CN1CCN(C(c2ccccc2)c2ccccc2)CC1	n	n	n	n	n	n
